# Measured values as given in PubChem BioAssay (NCATS).
# Unmarked numbers belong to inactive results. Calls of active or inactive are those of the source. Calls follow the shape of the dose curve; as a rule, active = well fitted inhibition curve with a large enough effect; inconclusive = small, poorly fitted or top-dose-only effect; inactive = flat fitted curve, though single readings scatter. Where a SMILES comes first, the peptide text is derived from it. [ ]: non-standard residue; d: D form. pGlu = O=C1CC[C@@H](C(=O)O)N1; Thz = O=C(O)[C@@H]1CSCN1
# Target: Luciferin 4-monooxygenase (Photinus pyralis) (UniProt P08659)
# Test: Primary firefly luciferase (FLuc) qHTS assay for identification of artifact compounds. (AID 1845220); also: nearly all actives have a fitted effect of over 60% in size;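 as to activity change, negative = inhibition: plate controls were DMSO vehicle for no effect and no enzyme for full effect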
# Conditions: purified firefly luciferase, luminescence, 5 min; series mostly up to 54.1 µM; activity change, negative = inhibition: at the top concentration
# Summary of the method: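 Reaction readout was CCD-imaged luminescence, taken 5 min after adding 10 nM purified firefly enzyme to compound-treated wells holding 10 uM luciferin and ATP in pH 7.6 buffer.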
SMILES,"activity change, negative = inhibition",outcome
O=C(O)CC1CC(c2ccccc2)=NO1 (centres undefined),-6.81% [at 25.7 µM],–
O=C1CC[C@@H](C(=O)N2CSC[C@H]2C(=O)O)N1 ([pGlu]-[Thz]-OH),–,inactive
CC1(C)S[C@@H]2[C@H](NC(=O)[C@H](N)c3ccc(O)cc3)C(=O)N2[C@H]1C(=O)O,-0.679%,–
COc1cc(/C=C/C(=O)N2CCN(CC(=O)N3CCCC3)CC2)cc(OC)c1OC,-3.92%,–
CC1(C)S[C@@H]2[C@H](NC(=O)[C@H](NC(=O)N3CCN(S(C)(=O)=O)C3=O)c3ccccc3)C(=O)N2[C@H]1C(=O)O,–,inactive
C[C@H](O)[C@H](O)[C@H]1CNc2nc(N)[nH]c(=O)c2N1,–,inactive
CN1[C@@H]2CC[C@H]1CC(OC(c1ccccc1)c1ccccc1)C2 (some centres undefined),2.07%,–
CC1(C)[C@@H](O)CC[C@]2(C)[C@H]3C(=O)C=C4[C@@H]5C[C@@](C)(C(=O)O)CC[C@]5(C)CC[C@@]4(C)[C@]3(C)CC[C@@H]12,0.196%,–
COC(=O)[C@H]1[C@H]2C[C@@H]3c4[nH]c5cc(OC)ccc5c4CCN3C[C@H]2C[C@@H](OC(=O)/C=C/c2cc(OC)c(OC)c(OC)c2)[C@@H]1OC,3.06% [at 25.7 µM],–
O=C(O)Cc1cccc(-c2cc(CCCCCCc3ccc(O[C@H]4O[C@H](CO)[C@@H](O)[C@H](O)[C@@H]4O)c(-c4cccc(CC(=O)O)c4)c3)ccc2O[C@H]2O[C@H](CO)[C@@H](O)[C@H](O)[C@@H]2O)c1,–,inactive [at 0.464 µM]
CC(=O)O[C@H]1C[C@@]2(C)[C@@H](C[C@@H](O)[C@H]3[C@@]4(C)CC[C@@H](O)[C@@H](C)[C@@H]4CC[C@@]32C)/C1=C(\CCC=C(C)C)C(=O)O,3.34%,–
CN1[C@@H]2CC[C@H]1CC(OC(=O)C(CO)c1ccccc1)C2 (some centres undefined),–,inactive
COc1cc(CNC(=O)CCCC/C=C/C(C)C)ccc1O,–,inactive
CC(C(=O)O)c1ccc2c(c1)[nH]c1ccc(Cl)cc12 (centres undefined),-23.1%,–
O=C(O)[C@H](CC(=O)N1C[C@H]2CCCC[C@H]2C1)Cc1ccccc1,-9.08%,–
CC(=O)c1ccc(OCC(=O)N2CCCCC2)cc1,–,inactive
CCNC(=O)[C@H]1O[C@@H](n2cnc3c(N)nc(NCCc4ccc(CCC(=O)O)cc4)nc32)[C@H](O)[C@@H]1O,0.148%,–
Cc1onc(-c2c(F)cccc2Cl)c1C(=O)N[C@@H]1C(=O)N2[C@@H]1SC(C)(C)[C@@H]2C(=O)O,-5.33%,–
CC1(C)[C@@H](O[C@H]2O[C@H](C(=O)O)[C@@H](O)[C@H](O)[C@H]2O[C@@H]2O[C@H](C(=O)O)[C@@H](O)[C@H](O)[C@H]2O)CC[C@]2(C)[C@H]3C(=O)C=C4[C@@H]5C[C@@](C)(C(=O)O)CC[C@]5(C)CC[C@@]4(C)[C@]3(C)CC[C@@H]12,-0.114% [at 25.7 µM],–
